Experimental data from PubChem BioAssay.
Measured potencies and affinities stand elsewhere. Active and inactive are the calls of the source. The rule behind the calls is not given here.

assay: OVCAR8 cell viability loss – plate reader, dry powder samples, PAX8 project, dose response (AID 743197); conditions: series mostly up to 35 µM

Structure (SMILES) | outcome
O=C(Nc1ccc(F)cc1)N1CCCCN2[C@@H](CO)[C@@H](c3ccc(C#Cc4ccccc4)cc3)[C@@H]2C1 | inactive
C[C@H]1CCCCO[C@H](CN(C)C(=O)C2CCCCC2)[C@@H](C)CN([C@@H](C)CO)C(=O)c2cc(NC(=O)Nc3ccc(F)cc3)ccc2O1 | inactive
CO[C@@H]1CN(C)C(=O)c2cc(NC(=O)c3ccc(-c4ccccc4)cc3)ccc2OC[C@H](C)NC[C@H]1C | inactive
C[C@H](CO)N1C[C@H](C)[C@@H](CN(C)C(=O)C2CCCCC2)OCCCC[C@H](C)Oc2ccc(NS(=O)(=O)c3ccc(Cl)cc3)cc2C1=O | inactive
Cc1ccc(S(=O)(=O)Nc2ccc3c(c2)CC(=O)N([C@@H](C)CO)C[C@H](C)[C@@H](CN(C)C(=O)Nc2ccc(C(F)(F)F)cc2)O3)cc1 | inactive
Cc1ccc(S(=O)(=O)N(C)C[C@@H]2Oc3cc(C#Cc4ccncc4)ccc3S(=O)(=O)N([C@H](C)CO)C[C@@H]2C)cc1 | inactive
CC(C)CC#Cc1ccc2c(c1)O[C@H](CN(C)Cc1ccc(C(=O)O)cc1)[C@@H](C)CN([C@H](C)CO)S2(=O)=O | inactive
